Bioassay records as filed in PubChem BioAssay.
KB-V1 MDR tox: KB-V1 MDR subline cytotoxicity. KB-V1 MDR cells viability, CellTiter-Glo, 72 h. Potency, µM (doses to about 46.1 µM), most hits filed as cytotoxic. hit rate 3.4% among 400,000; further: nearly all actives have a fitted effect of over 60% in size
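Cytotoxicity toward P-gp-expressing KB-V1 cells was determined as loss of CellTiter-Glo luminescence after 72 h at 37 degrees C. Compounds were tested in quantitative HTS format across a concentration range, with curves fitted to normalized data.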
MCF10A rerep: inducers of DNA re-replication in MCF 10A breast cells | Potency, µM (titrated, usually from 46.1 µM), actives largely listed as activators | AID 624296 | hit rate 2.9% among 350,000 | MCF 10A DNA re-replication, Hoechst nuclear intensity, 48 h; further: nearly all actives have a fitted effect of over 50% in size
KB-3-1 tox: kills parental KB-3-1 adenocarcinoma cells | KB-3-1 viability, CellTiter-Glo ATP luminescence, 72 h | Potency, µM (titrated, usually from 46.1 µM), most hits filed as cytotoxic | hit rate 1.4% among 400,000; further: nearly all actives have a fitted effect of over 60% in size
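Here the drug-naive KB-3-1 line serves as comparator for MDR sub-line selectivity; cells received compound titrations, 72 h at 37 °C, then CellTiter-Glo readout.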
SW480 rerep: inducers of DNA re-replication in SW480 colon cancer cells. SW480 DNA re-replication, Hoechst DNA content imaging, 48 h. hit rate 1.8% among 340,000. AID 624297. Potency, µM (highest dose often 46.1 µM), usual class: activators; further: nearly all actives have a fitted effect of over 55% in size
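DNA re-replication was detected as more nuclei of elevated Hoechst intensity after 48 hr exposure to compound (23 nL pinned per well of 250 cells).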
ELG1 DNA repair: blocks ELG1-dependent DNA repair in HEK293T cells; HEK293T ELG1-luciferase reporter, luminescence, 16 h; DNA damage induced by 5-fluorouridine; Potency, µM (titrated, usually from 46.1 µM), actives largely listed as inhibitors; hit rate 2.3% among 330,000; AID 504467; further: nearly all actives have a fitted effect of over 55% in size
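HEK293T cells expressing luciferase-tagged ELG1 (2,000/well) received 5-Fluorouridine plus compound or DMSO for 16 hr at 37 °C. Luciferase was read by ONE-Glo luminescence after 30 min at room temperature.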
Numbers stand for hits; n = inactive; u = inconclusive; x = no result given; [ ] = another dose, or the depositor's remark. Only some compounds are listed: those with a hit (about 8.2% of all), similar ones and a draw of the others. The call rests on the fitted dose curve; in most records, active means well fitted curve in the direction sought with a large enough effect; inconclusive means small, poorly fitted or top-dose-only effect, or another doubt; inactive means no such curve, though single readings can be large; an effect the other way counts as inactive or inconclusive.

SMILES | KB-V1 MDR tox | MCF10A rerep | KB-3-1 tox | SW480 rerep | ELG1 DNA repair
CCOC(=O)c1[nH]c2cc(OC)c(OC)cc2c1NC(=O)CN(C)C1CCCCC1 | 7.31µM | n | u | n | u
COc1ccc(CC(=O)Nc2cccc(-c3nnc(-c4cccc(C)c4)o3)c2)cc1OC | u | u | n | n[9.22 µM] | 2.91µM
C/C(=N\NC(=O)c1c(Cl)c(C)nn1C)c1ccc(NC(=O)COc2ccc(Cl)cc2C)cc1 | n | 21µM | n | n | n
O=[N+]([O-])c1ccc(-c2cc3ccccc3[nH]2)cc1 | n | x | n | x | x
CCCN(CCC)C(=O)C1CCN(c2cc(C)nc3c(-c4ccc(OC)c(OC)c4)c(C)nn23)CC1 | n | n | n | n | 6.5µM
COc1ccc(Cn2c(C(C)C)nc3sc4ccccc4c(=O)c3c2=O)cc1 | n | n | n | n | n
CCc1ccc2occ(CC(=O)N(Cc3ccccc3)C3CCS(=O)(=O)C3)c2c1 (centres undefined) | n | x | n | x | x
Cc1ccc(OCC(=O)Nc2ccc3c(c2)nc(CCN2CCCC2)n3C)cc1 | n | x | n | x | x
COCCN=C1N[C@@H](c2cccc(C(F)(F)F)c2)C(C(=O)OC)=C(C)N1Cc1ccccc1 | n | n | n | n | n
CCS(=O)(=O)N1CCC2(CC1)OC(=O)C(C)=C2C(=O)NCc1ccc(OC)c(OC)c1 | u | x | n | x | x
CCOC(=O)c1c(C)nc(C)c(C(=O)OCC)c1-c1ccc(OC)cc1 | n | n | n | n | u
O=C(NCC(c1cccs1)N1CCOCC1)C1CCN(S(=O)(=O)c2cc(Cl)ccc2Cl)CC1 (centres undefined) | 9.2µM | n | n | n | x
O=C1CCCc2cc3c(cc21)CC1(C3)Cc2cc3c(cc2C1)C(=O)CCC3 | n | 3.3µM | 6.5µM | 5.8µM | 13µM
O=C(CSc1nnc(-c2ccc3c(c2)OCO3)n1-c1ccccc1)c1ccc(Cl)cc1 | 16µM | n | n | n | n
CC(C)OCCCNc1ncnc2c1cnn2-c1ccccc1 | 14.6µM | n | n | n | u
CCc1ccc(-n2c3nc(=O)[nH]c(=O)c-3cc3c(C)nn(-c4ccccc4)c32)cc1 | n | x | n | x | x
C=CCc1cccc(/C=N/NC(=O)C(C)Nc2cccc(C)c2)c1O (centres undefined) | n | n | u | 3.3µM | u
CCOC(=O)c1c(NC(=O)CN2CCN(C(=O)c3ccco3)CC2)sc2c1CCCC2 | n | n | n | n | 21µM
COc1ccc(C2CC(c3cccs3)=NN2C(=O)CSc2nnnn2C)cc1OC (centres undefined) | n | n | n | n | n
O=C(Nc1cccc(NC(=O)c2cccs2)c1)c1ccco1 | 14.6µM | n | n | n | n
COc1cccc(CN(C)C(=O)c2[nH]c(C)c(C(C)=O)c2C)c1OC | 18.4µM | n | 7.31µM | n | u
CCOC(=O)C1CCN(c2c(-c3ccccc3)c3cc(Cl)ccc3[nH]c2=O)CC1 | n | n | n | u | n
CC(C)S(=O)(=O)C1=NSC2=NC(=O)/C(=C\c3ccc(-c4ccccc4)o3)C(=N)N21 | 16µM | 16µM | n | u | n
O=C(COc1ccc(S(=O)(=O)NC2CCCCC2)cc1)N1CCN(c2cccc(Cl)c2)CC1 | u | u | 13µM | n | u
Cc1ccc(S(=O)(=O)NCc2ccc(C(=O)N3CCN(Cc4ccccc4)CC3)cc2)cc1 | u | n | 23.1µM | n | u
SMILES | KB-V1 MDR tox | MCF10A rerep | KB-3-1 tox | SW480 rerep | ELG1 DNA repair
Nc1ccc(Oc2ccc3nc(-c4ccccc4)c(-c4ccccc4)nc3c2)cc1 | u | n | u | n | n
CC(=O)c1ccc(NC(=O)C[n+]2ccc(N(C)C)cc2)cc1 | u | n | u | n | n
NC(=O)N/N=C/c1cn(-c2ccccc2)nc1-c1ccccc1 | n | n | u | n | u
COc1ccccc1N1CCN(c2ccc3ccccc3n2)CC1 | u | n | n | n | u
C=C1[C@H]2O[C@H]2[C@@H](OC(C)=O)[C@@]2(C)[C@@H](OC(C)=O)C[C@@H](OC(C)=O)[C@@](C)(O)[C@@H]2[C@@H](OC(C)=O)[C@@]2(O)[C@@H](C)C(=O)O[C@H]2[C@H]1Cl | n | u | n | n[9.22 µM] | x
Cc1cc(Nc2ccccc2F)n2nc(-c3ccccc3)nc2n1 | n | x | n | x | x
CN(C)c1cccc(N(C)C)c1CNC(=O)NC(=O)c1c(F)cccc1F | u | n | n | n | n
COc1ccc(Br)c(Cn2c(C)c(C(=O)N(C)Cc3ccc(F)cc3)sc2=O)c1 | 8.2µM | x | u | x | x
COc1cccc(NC(=O)CN(C)C(=O)c2cc3c(s2)CCC3)c1 | u | n | n | n | u
Nc1nc(=S)c2ncn(C3OC(CO)CC3O)c2[nH]1 (centres undefined) | n | u | u | n | x
O=c1[nH]c2ccc(NCc3ccc(-c4ccc(Br)cc4)o3)cc2[nH]1 | n | x | n | x | x
COC(=O)C1=C(C)N(Cc2ccccc2)C(=NCc2cccc(C(F)(F)F)c2)N[C@H]1c1cccc(F)c1 | u | 12µM | u | u | u
CN(C)S(=O)(=O)c1cccc(NC(=O)CSc2ncnc3ccccc23)c1 | n | u | n | u | u
CC(=O)N1CCCc2cc(S(=O)(=O)N3CCCCC3)ccc21 | n | x | n | x | x
COc1ccc(NCc2cc3cc(OC)ccc3[nH]c2=O)cc1 | 18µM | n | n | n | u
Cc1ccc(C(=O)OCC(=O)Nc2sccc2C(N)=O)cc1NC(=O)c1ccco1 | n | n | u | n | 8.2µM
COP(=O)(OC)c1nc(-c2ccc(C)cc2)oc1N1CCCCC1 | n | n | n | n | n
C[C@@H]1CN([C@@H](C)CO)C(=O)c2ccccc2-c2ccccc2CO[C@@H]1CN(C)S(=O)(=O)c1ccc(C(F)(F)F)cc1 | 16.4µM | x | n | x | x
CC1=CC2=NC(=O)/C(=C/c3cccn3Cc3ccccc3)C(=N)N2O1 | u | n | n | n | n
Cc1ccc(-c2cc(C(=O)N/N=C/C(Br)=C/c3ccccc3)n[nH]2)o1 | u | 13µM | n | 15µM | n
C[C@@H]1CN([C@H](C)CO)C(=O)c2cc(NC(=O)Nc3ccc(C(F)(F)F)cc3)ccc2O[C@H]1CN(C)S(=O)(=O)c1ccc(Cl)cc1 | n | n | n | n | u
COc1ccc(-n2nnnc2SCC(=O)Nc2ccc3c(c2)OCCO3)c(OC)c1 | n | n | n | n | 21µM
O=C(CSc1nc2[nH]ncc2c(=O)[nH]1)Nc1cc(C(F)(F)F)ccc1Cl | n | x | n | x | x
C/C(=N\O)C(C)(C)Nc1cccc(F)c1 | n | n | n | n | n
COCCCNC(=O)C[C@H]1C[C@H](C(=O)N2CCOCC2)[C@@]2(CCC3CCCC3)c3[nH]c4ccc(Cl)cc4c3CCN2C1=O | n | n | n | n | n
COC(=O)C1OC(OC2CC[C@]3(C)C(CC[C@@]4(C)[C@@H]3CC=C3[C@@H]5CC(C)(C)CC[C@]5(C(=O)OC5OC(CO)C(O)C(O)C5O)CC[C@]34C)C2(C)C)C(O)C(O)C1O[C@H]1OCC(O)C(O)C1O (some centres undefined) | n | u | n | n | u
Clc1ccc(CO/N=C/c2c(-c3ccccc3)nc3n2CCS3)c(Cl)c1 | 15µM | u | n | n | n
COCCNS(=O)(=O)c1ccc2c3c(cccc13)C(=O)N2C | n | n | n | n | u
